# The whole screen tested about 400,000 compounds, of which about 2,100 (0.53%) were called active. Inconclusive results (about 14%) are left out. No rule for the calls is given here. The full list was thinned out, with actives kept by preference.
# Target: Ataxin-2 (Homo sapiens) (UniProt Q99700)
# Experiment: qHTS for Inhibitors of ATXN expression.
# Assay type: functional
# Ataxin-2 (Homo sapiens), sequence (Q99700 whole entry): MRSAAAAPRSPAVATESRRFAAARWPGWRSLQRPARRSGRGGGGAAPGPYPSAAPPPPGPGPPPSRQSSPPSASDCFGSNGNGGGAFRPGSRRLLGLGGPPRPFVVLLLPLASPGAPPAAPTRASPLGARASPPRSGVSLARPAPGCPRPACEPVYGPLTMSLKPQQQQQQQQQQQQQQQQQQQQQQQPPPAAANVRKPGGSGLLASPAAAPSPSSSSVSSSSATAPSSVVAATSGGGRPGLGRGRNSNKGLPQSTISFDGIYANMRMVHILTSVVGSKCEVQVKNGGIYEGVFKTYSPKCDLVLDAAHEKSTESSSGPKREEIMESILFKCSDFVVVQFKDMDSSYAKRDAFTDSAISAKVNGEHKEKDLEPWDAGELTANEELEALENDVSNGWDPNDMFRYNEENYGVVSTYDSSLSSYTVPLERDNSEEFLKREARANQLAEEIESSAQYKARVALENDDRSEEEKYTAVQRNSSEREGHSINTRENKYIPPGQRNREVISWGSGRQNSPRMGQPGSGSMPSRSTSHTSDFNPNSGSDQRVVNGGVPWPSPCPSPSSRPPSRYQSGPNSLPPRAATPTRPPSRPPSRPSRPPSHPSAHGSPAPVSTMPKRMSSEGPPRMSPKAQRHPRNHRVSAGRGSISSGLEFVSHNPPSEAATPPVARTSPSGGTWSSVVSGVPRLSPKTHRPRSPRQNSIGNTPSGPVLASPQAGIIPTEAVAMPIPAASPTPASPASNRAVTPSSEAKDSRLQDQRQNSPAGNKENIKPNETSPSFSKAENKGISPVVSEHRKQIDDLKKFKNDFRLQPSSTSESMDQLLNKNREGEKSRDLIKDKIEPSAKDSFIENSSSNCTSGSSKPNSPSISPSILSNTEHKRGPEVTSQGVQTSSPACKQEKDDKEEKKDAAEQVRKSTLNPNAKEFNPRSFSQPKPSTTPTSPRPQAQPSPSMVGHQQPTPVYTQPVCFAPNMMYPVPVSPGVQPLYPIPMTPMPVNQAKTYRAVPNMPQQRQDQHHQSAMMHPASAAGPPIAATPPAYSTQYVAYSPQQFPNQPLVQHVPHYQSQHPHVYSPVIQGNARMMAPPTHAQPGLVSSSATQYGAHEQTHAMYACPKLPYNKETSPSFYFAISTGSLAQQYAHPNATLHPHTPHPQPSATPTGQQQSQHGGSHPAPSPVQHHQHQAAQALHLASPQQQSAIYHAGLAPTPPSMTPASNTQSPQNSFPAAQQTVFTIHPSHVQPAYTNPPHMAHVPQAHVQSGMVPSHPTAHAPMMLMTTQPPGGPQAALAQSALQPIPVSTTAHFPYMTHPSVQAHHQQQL
row,Compound,Potency
1,Clc1ccc(/C=C\c2[nH]ccc3c4ccccc4nc2-3)cc1,inactive
2,CCC1CSC(Nc2ccc(C(=O)/C=C/c3ccc(OC)c(OC)c3)cc2)=N1 (configuration not stated),39.8 µM (active)
3,O=C(O)c1ccc2c(c1)C(=O)N(c1ccc(/C=C/C(=O)c3ccccc3)cc1)C2=O,inactive
4,CCN(CC)CCCNc1oc(/C=C/c2ccccc2)nc1C#N,inactive
5,COc1ccc(C(=O)/C=C/c2ccc(O)cc2)c(O)c1CC=C(C)C,39.8 µM (active)
6,COc1ccc(C(=O)/C=C/Nc2ccc(S(=O)(=O)Nc3cc(OC)nc(OC)n3)cc2)c(OC)c1,inactive
7,O=C(C1CCN(S(=O)(=O)c2c(Cl)cccc2Cl)CC1)N1CCCCCCC1,inactive
8,Cc1ccc(-c2nc3ccc(C)cn3c2Cc2cccc(F)c2)cc1,35.5 µM (active)
9,COc1ccc2c(-c3ccc(OCCN4CCCCC4)cc3)c(-c3ccccc3OC)sc2c1,39.8 µM (active)
10,CC(C)OC(=O)c1cc(NC(=S)Nc2ccc([N+](=O)[O-])cc2)cc(C(=O)OC(C)C)c1,44.7 µM (active)
11,CC[n+]1c(C=C2C=CN(C)C=C2)ccc2cc(C)ccc21,10 µM (active)
12,O=c1c2ccccc2sn1-c1ccccc1,28.2 µM (active)
13,CCSc1nnc(NC(=O)c2ccccn2)s1,25.1 µM (active)
14,Cc1c(C)c2cc3c(c(C)c2oc1=O)OCN(CCc1ccc(F)cc1)C3,inactive
15,O=C(Nc1ccc(S(=O)(=O)Nc2cnc3ccccc3n2)cc1)c1ccc([N+](=O)[O-])cc1Cl,inactive
16,CNC(=O)c1sc(N2N=C3/C(=C\c4ccccc4)CCCC3C2c2ccccc2)nc1C (configuration not stated),inactive
17,COc1cc(C2NC(=O)NC(c3ccccc3)=C2C(C)=O)cc([N+](=O)[O-])c1O (configuration not stated),inactive
18,CCN(CC)c1ccc2c(C)cc(=O)oc2c1,inactive
19,O=C(N/N=C/c1ccc(N2CCOCC2)cc1)c1ccc(NS(=O)(=O)c2cccs2)cc1,inactive

row,Compound,Potency
1,CCCCc1c(-c2ccccc2OC)ncn1CCc1cccc(Cl)c1,31.6 µM (active)
2,CCCCN(C(=O)NC(=O)C1=C(N2CCOCC2)/C(=C/c2ccccc2)CC1)S(C)(=O)=O,inactive
3,O=C1NCCNC1(c1c[nH]c2ccccc12)C(F)(F)F (configuration not stated),inactive
4,CCOCCCn1c(=N)c(C(=O)NC(C)c2ccccc2)cc2c(=O)n3cccc(C)c3nc21 (configuration not stated),inactive
5,CCCn1c(=N)c(S(=O)(=O)c2ccccc2)cc2c(=O)n3ccccc3nc21,inactive
6,CCOC(=O)c1[nH]c2ccc(F)cc2c1NC(=O)CN1CCN(C/C=C/c2ccccc2)CC1,39.8 µM (active)
7,Cc1ccc(S(=O)(=O)C(C#N)c2nc3ccccc3nc2N2CC(C)OC(C)C2)cc1C (configuration not stated),inactive
8,COc1cc(Nc2ccccn2)cc(C(=O)Nc2cccc(C(F)(F)F)c2)c1,28.2 µM (active)
9,COc1ccc(C(=O)CC2(O)C(=O)N(Cc3cccc(C(F)(F)F)c3)c3ccccc32)cc1 (configuration not stated),39.8 µM (active)
10,COc1cc(OC)nc(-n2ncc(Br)c(Br)c2=O)n1,10.6 µM (active)
11,CCNC(=O)N1CCN(S(=O)(=O)c2ccc3c(c2)OCCCO3)CC1,inactive
12,COc1ccc(OC)c(/C=C2/Sc3ccccc3C2=O)c1,inactive
13,O=S(=O)(Nc1ccc(-c2cn3cccnc3n2)cc1)c1ccccc1,inactive
14,COc1cccc2sc(Nc3nnc(-c4ccc(F)cc4)o3)nc12,31.6 µM (active)
15,CCN1CN=C(S)N(c2ccccc2C)C1,inactive
16,O=S(=O)(Nc1nccs1)c1ccc(F)cc1,inactive
17,Nc1nc(N)c2ncc(C(=O)CCc3ccccc3)nc2n1,inactive
18,COc1ccc(-c2sc3cc4c(cc3c2C#CC2(N)CCCCC2)OCO4)cc1,39.8 µM (active)
19,CCCOc1ccc(CCC(=O)N/N=C/c2ccco2)cc1,inactive

row,Compound,Potency
1,COc1ccc(CNC(=O)C(=O)NCC2OCCN2S(=O)(=O)c2cccs2)cc1 (configuration not stated),inactive
2,Cc1c(O)ccc2c(CN3CCN(Cc4ccccc4)CC3)cc(=O)oc12,inactive
3,CCc1nnc(N/C=C2/C(=O)N(c3ccc(Cl)cn3)C(=O)c3ccccc32)s1,inactive
4,CCOC(=O)c1c(CSc2ccc(CC)cc2)oc2ccc(O)c(CN(C)C)c12,22.4 µM (active)
5,Oc1ccc(C2C=C(c3ccc(F)cc3)Nc3ncnn32)cc1 (configuration not stated),inactive
6,CCc1nc2ccc(C(=O)Nc3cccc(OC)c3)cn2c1N(CCC(C)C)CCN(C)C,14.1 µM (active)
7,Cc1cc(NC(C)C)n2c(nc3ccccc32)c1C#N,inactive
8,CCOc1ccc(NC(=O)Cc2cccc3ccccc23)c([N+](=O)[O-])c1,inactive
9,O=C1N/C(=C/c2cccn2-c2ccc(F)cc2)C(=O)N1Cc1ccccc1F,inactive
10,CCOc1cc(Br)c(C(C)NC(=O)c2cccnc2)cc1OCC (configuration not stated),inactive
11,N#CC1=C(N)Oc2cc(O)c(Cl)cc2C1c1ccccc1F (configuration not stated),inactive
12,COc1ccc(O)c(C(=O)c2coc(=N)c(C(=O)Nc3ccc(SC(F)F)cc3)c2)c1,inactive
13,COc1ccc(/C=C2\Oc3cc(OCC(=O)N4CCC[C@H]4C(=O)O)ccc3C2=O)c(OC)c1,inactive
14,Cc1cc(C)cc(NC(S)=NCCN(C2CCCCC2)C2CCCC2)c1,39.8 µM (active)
15,COc1ccc(-c2c(C)c3ccc(O)c(CN4CCCCC4C)c3oc2=O)cc1OC (configuration not stated),inactive
16,CCOc1ccccc1NC(=O)CCS(=O)(=O)c1ccc(OC)cc1,inactive
17,Cc1cccn2c(=O)c3cc(C(=O)NCc4cccnc4)c(=N)n(CC4CCCO4)c3nc12 (configuration not stated),inactive
18,Nc1cccc(Oc2c(F)c(F)c(Oc3cccc(N)c3)c(F)c2F)c1,inactive
19,Oc1nncc2c3ccccc3n(Cc3cccc(Cl)c3)c12,inactive
